PubChem BioAssay (NCI)
The panel holds about 83,000 compounds, 20% with a hit somewhere; the sample as a whole holds those more often.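 Note: values are percent growth. 100 is the growth of untreated cells, values between 100 and 0 indicate rising inhibition; between -100 and 0 indicates cell death.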 Active and inactive are the calls of the source. The calls were made as follows: active = growth percent below 10; inactive = the rest.

What follows are compounds tested on HCT-116 colon (assay: NCI-60 one-dose screen, 48 h (100 = growth as untreated, 0 = no growth, -100 = all killed)). Conditions: 10 µM unless noted.

SMILES | growth
Cc1cc(S(=O)(=O)/N=C(\N)n2nc(C)c(C)c2C)c(SCc2ccccc2)cc1Cl | 62% (inactive)
CS(=O)(=O)Nc1cncc(-c2ccc3ncnc(Nc4cncc(Cl)c4)c3c2)c1 | 91.3% (inactive)
CC(C)(Sc1cc(C(C)(C)C)c(OC(=O)CCCC(=O)O)c(C(C)(C)C)c1)Sc1cc(C(C)(C)C)c(OC(=O)CCCC(=O)O)c(C(C)(C)C)c1 | 15.9% (inactive)
COc1cc2c(c(OC)c1OC)CCC(c1cccc(NC(=O)c3ccc(Br)cc3)c1)O2 (stereo not given) | 71.9% (inactive)
COc1ccc(CNc2c3ccccc3nc3ccccc23)cc1 | 9.53% (active)
N#CSc1c[nH]c2cccc(/C=C/C(=O)/C=C(/C=C/c3cccc4[nH]cc(SC#N)c34)OB(F)F)c12 | -88.5% (active)
CC1=NC2=Nn3c(c4cnn(-c5ccccc5)c4n/c3=N\N)NN2C(c2ccccc2)=C1 | 99.3% (inactive)
COc1ccc(\C=N/N=C(N)/C(N)=N\N=C/c2ccc(OC)cc2)cc1 | 113% (inactive)
NC(=O)c1cccc(-n2ccc3cc(NC(=O)c4ccc(N5CCOCC5)c(C(F)(F)F)c4)ccc32)n1 | 44.5% (inactive)
COc1ccc(-c2nc3cc(C(=O)NCc4ccccc4)ccc3n2C2CCCCC2)cc1 | 82.9% (inactive)
CN(C)CC(C)(C)C(=O)/C=C/c1ccccc1 | -87.1% [25 µM] (active)
C=CCn1c(SCC(=O)Nc2ccc(C(=O)/C=C/c3ccc(Cl)cc3)cc2)nnc1-c1ccc(Br)cc1 | -80.4% (active)
Cc1cn(-c2cc(NC(=O)c3cccc(C#Cc4cccc5[nH]nc(N)c45)c3)cc(C(F)(F)F)c2)cn1 | 23.5% (inactive)
Oc1c(I)cc(I)cc1CNCCN(Cc1ccccn1)Cc1ccccn1 | -45.1% (active)
C=CC[Se]C(=O)Cc1c(C)n(C(=O)c2ccc(Cl)cc2)c2ccc(OC)cc12 | 5.41% (active)
CCC(=C(c1ccc(OCCN2CCCCC2)cc1)c1ccc(OCCN2CCCCC2)cc1)c1ccc(Cl)cc1 | -91.1% (active)
Cc1ccc(/C=C2\COc3ccc(O)cc3C2=O)cc1 | 59.5% (inactive)
COc1cc2nc3cc([N+](=O)[O-])ccc3c(NCCNCC(C)O)c2cc1OC (stereo not given) | -18.8% (active)
O=C(NNC(=O)c1ccc(NC(=O)c2ccccn2)cc1)Nc1ccc([N+](=O)[O-])cc1 | 101% (inactive)
O=C(Nc1ccc(Oc2cccc(F)c2)c(Cl)c1)c1cccnc1 | 33.7% (inactive)

SMILES | growth
CCCc1c(OC(=O)c2ccccc2)nc2[nH]c(=O)sc2c1C | 98% (inactive)
CCCCCN1C(=O)/C(=c2\sc3n(c2=O)C2C(NN=3)N(CC)C(=O)N2CC)c2ccccc21 (stereo not given) | -72.1% (active)
CCOC(=O)c1cc(C)n(-c2ccc(C(=O)O)cc2)c1C | 67.5% (inactive)
O=C1NC(=O)C(Cc2ccc(OCc3ccc(-c4ccc(Cl)cc4Cl)cc3)cc2)S1 (stereo not given) | 38.6% (inactive)
CC/C=C\C[C@H](O)C/C=C1/C(=O)C=C[C@@H]1C/C=C\CCCC(=O)N(C)C | -63.4% (active)
NC(=O)CSc1oc(-c2ccccc2)nc1S(=O)(=O)c1ccc(Br)cc1 | 50.6% (inactive)
COc1cc(-c2nccc3[nH]c(-c4ccc5cc[nH]c5c4)nc23)cc(OC)c1OC | 4.37% (active)
Cc1nc2sc(C(=O)Nc3cccc(Br)c3)c(N)c2cc1C(O)c1ccccc1 (stereo not given) | 16.2% (inactive)
CC(C)c1ccc(Cc2cnc(NC(=O)c3cc(Br)cs3)s2)cc1 | 26.1% (inactive)
Cc1ccc(-c2nc([P+](c3ccccc3)(c3ccccc3)c3ccccc3)c(S(=O)(=O)c3ccc(C)cc3)o2)cc1 | -68.6% (active)
COC(CC(F)F)c1cn(S(=O)(=O)c2ccc(C)cc2)c2ccccc12 (stereo not given) | 17.2% (inactive)
Cc1ccc(C[P+](c2ccccc2)(c2ccccc2)c2ccccc2)cc1 | 2.21% (active)
Cn1cc(-c2nonc2-c2cn(C)c3ccccc23)c2ccccc21 | 11.6% (inactive)
CC1=C2[C@@H](CC1)[C@]1(C)O[C@@](C(C)C)(C[C@H]1OC(=O)[C@H](C)O)[C@H]2OC(=O)/C=C/c1ccccc1 | 74.2% (inactive)
Cc1c(-c2ccc(O)cc2)n(Cc2ccc(OCCN3CCCCCC3)cc2)c2ccc(O)cc12 | 59.1% (inactive)
CCOC(=O)C(=O)C(C(=O)OCC)c1ccccc1 (stereo not given) | 96.2% (inactive)
CS(=O)(=O)c1ccc(-c2cnn3ccc(-c4cccc(S(=O)(=O)C5CC5)c4)nc23)cc1 | 55.5% (inactive)
O=S(=O)(NCCNc1nccc(-c2c(-c3ccc(F)c(O)c3)nc3occn23)n1)c1ccc(Cl)cc1 | 60.9% (inactive)
Nc1n[nH]c2cccc(C#Cc3cccc(NC(=O)c4cc(F)cc(C(F)(F)F)c4)c3)c12 | 29.9% (inactive)
N#Cc1nc(-c2ccc(F)cc2)oc1S(=O)(=O)N1CCOCC1 | -18.4% (active)
